Measured values published in PubChem BioAssay (NCATS).
Where “and” joins values, the source holds several entries; their conditions need not be identical. Identical values can stand only once. Records with an inconclusive call do not appear. Calls of active or inactive are those of the source. Unless noted, calls follow the shape of the dose curve; as a rule, active = well fitted curve in the direction sought with a large enough effect; inconclusive = small, poorly fitted or top-dose-only effect, or another doubt; inactive = no such curve, though single readings can be large; an effect the other way counts as inactive or inconclusive.

How the values were obtained:
[1] = Cell Viability - Hek293 (AID 427;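 active = compounds whose dose-response curve shows a full or clear partial loss of cell viability, called from curve shape rather than a numeric limit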;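 also: potency is read from the fitted curve at half-maximal effect; cells exposed to compound for 40 hours at 37 °C before reading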); details: qHTS
Method in brief: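 HEK293 cells in complete medium were exposed to compound for 40 hr at 37 °C, then cellular ATP was read by CellTiter-Glo luminescence. Data were normalized to DMSO (basal) and 100 uM tamoxifen (100% inhibition), and AC50 came from Hill fits.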

[2] = Cell Viability - SK-N-SH (AID 435; calls by dose curve;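 also: potency is read from the fitted curve at half-maximal effect; compound exposure lasted 40 h at 37 °C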); details: SK-N-SH neuroblastoma cell viability qHTS
Method in brief: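 SK-N-SH neuroblastoma cells (1500/well) treated 40 h at 37 °C in complete medium; viability read as cellular ATP by CellTiter-Glo luminescence. Normalized to DMSO and 100 uM tamoxifen; AC50 from Hill fits of qHTS concentration-response.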

[3] = Cell Viability - Renal Proximal Tubule (AID 545); details: renal proximal tubule cells viability, primary cells of rat origin; activity change, negative = cytotoxicity: at 91.7 µM (top of the series);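 also: 0% = DMSO only and -100% = 100 µM tamoxifen; nearly all actives have a fitted effect of over 40% in size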
Method in brief: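 Rat renal proximal tubule primary cells, 1000/well, exposed to compounds for 40 hr at 37 °C in complete medium; cellular ATP read by CellTiter-Glo luminescence. AC50 from concentration-response fitted with standard Hill equation.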

[4] = MultiTox-Fluor Cytotoxicity Assay - LYMP1-001 - Live Cells (AID 947); details: LYMP1-001 lymphoblastoid cells, live-cell protease fluorescence viability; series mostly up to 92.2 µM;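 also: 0% = DMSO only and full inhibition = tetraoctylammonium bromide control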
[5] = MultiTox-Fluor Cytotoxicity Assay - LYMP1-002 - Dead Cells (AID 960); details: LYMP1-002 lymphoblastoid cells, dead-cell protease fluorescence; series mostly up to 46.1 µM; also: nearly all actives have a fitted effect of over 60% in size
Method in brief: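 LYMP1-002 cells 2500/well; 5 hr 37 C pre-incubation; compound 16 hr 37 C; MultiTox-Fluor reagent 60 min RT; dead-cell fluor Ex/Em 485/520. Norm. to DMSO (0%) vs 15 uM tetraoctylammonium bromide (100%); Hill AC50.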

[6] = Cell Viability - LYMP2-005 (AID 967); details: LYMP2-005 lymphoblastoid cell viability; series mostly up to 92.2 µM;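 also: plate controls were DMSO only for no effect and 92 µM tetraoctylammonium bromide control for full effect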
Method in brief: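 Human lymphoblastoid LYMP2-005 cells, 2,500 per well in complete medium, rested 5 h at 37C then compound-treated 24 h at 37C. Intracellular ATP read by CellTiter-Glo luminescence after 30 min at room temperature; AC50 from Hill-equation fits of concentration-response data.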

[7] = Cell Viability - LYMP2-009 (AID 968); details: LYMP2-009 lymphoblastoid cell viability; series mostly up to 92.2 µM;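 also: 0% = DMSO alone and the full-kill end = tetraoctylammonium bromide at 92 µM; nearly all actives have a fitted effect of over 55% in size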
[8] = Cell Viability - LYMP2-015 (AID 971); details: LYMP2-015 lymphoblastoid cell viability; series mostly up to 92.2 µM;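 also: 0% = DMSO only and full effect = 92 µM tetraoctylammonium bromide; nearly all actives have a fitted effect of over 55% in size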
Method in brief: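 Luminescent ATP read-out (CellTiter-Glo) served as the viability measure after lymphoblastoid cells were exposed to compounds for 24 hours at 37 C. Concentration-response data were fitted with the Hill equation to give AC50.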

[9] = Cell Viability - LYMP2-019 (AID 973); details: LYMP2-019 lymphoblastoid cell line viability; series mostly up to 92.2 µM;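 also: 0% = DMSO alone and full effect = 92 µM tetraoctylammonium bromide; nearly all actives have a fitted effect of over 55% in size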
Method in brief: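 Luminescent ATP read-out (CellTiter-Glo, 30 min room temperature) served as the viability measure after 24 hr treatment of lymphoblastoid cells at 37 C. Concentration-response data were fitted to the Hill equation for AC50.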

[10] = Cell Viability - LYMP2-006 (AID 978); details: LYMP2-006 lymphoblastoid cell viability, qHTS; series mostly up to 92.2 µM; also: % is scaled to controls: 0 for no effect and ±100 for the full control effect; nearly all actives have a fitted effect of over 60% in size
Method in brief: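 Human lymphoblastoid cells (LYMP2-006), 2500/well in complete medium, were treated with compound for 24 hr at 37 C. Cellular ATP was read by CellTiter-Glo luminescence after 30 min, and AC50 values came from Hill-equation fits of concentration-response data.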

[11] = Cell Viability - LYMP2-010 (AID 981); details: LYMP2-010 lymphoblastoid cell viability, qHTS; series mostly up to 92.2 µM; also: % is scaled to controls: 0 for no effect and ±100 for the full control effect; nearly all actives have a fitted effect of over 55% in size
Method in brief: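 Luminescent ATP signal (CellTiter-Glo) served as the viability read-out. Cells of the human lymphoblastoid line were treated with compound over a concentration range for 24 hours at 37 C, and AC50 values came from Hill-equation modeling.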

[12] = molecular target: Glucocorticoid receptor (Homo sapiens) (UniProt P04150); assay: qHTS assay for small molecule agonists of glucocorticoid receptor signaling (AID 588532; active = well fitted curve in the direction sought with a large enough effect in the signal ratio, with a control signal flat; the % refers to the signal ratio;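 also: 100% = dexamethasone at 0.1 µM and 0% = DMSO only wells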); details: HeLa MMTV-bla, beta-lactamase ratio, agonist, 18 h; stronger effect = higher value; percent of dexamethasone control, DMSO zero
Sequence of Glucocorticoid receptor (Homo sapiens) (P04150 whole entry, looked up): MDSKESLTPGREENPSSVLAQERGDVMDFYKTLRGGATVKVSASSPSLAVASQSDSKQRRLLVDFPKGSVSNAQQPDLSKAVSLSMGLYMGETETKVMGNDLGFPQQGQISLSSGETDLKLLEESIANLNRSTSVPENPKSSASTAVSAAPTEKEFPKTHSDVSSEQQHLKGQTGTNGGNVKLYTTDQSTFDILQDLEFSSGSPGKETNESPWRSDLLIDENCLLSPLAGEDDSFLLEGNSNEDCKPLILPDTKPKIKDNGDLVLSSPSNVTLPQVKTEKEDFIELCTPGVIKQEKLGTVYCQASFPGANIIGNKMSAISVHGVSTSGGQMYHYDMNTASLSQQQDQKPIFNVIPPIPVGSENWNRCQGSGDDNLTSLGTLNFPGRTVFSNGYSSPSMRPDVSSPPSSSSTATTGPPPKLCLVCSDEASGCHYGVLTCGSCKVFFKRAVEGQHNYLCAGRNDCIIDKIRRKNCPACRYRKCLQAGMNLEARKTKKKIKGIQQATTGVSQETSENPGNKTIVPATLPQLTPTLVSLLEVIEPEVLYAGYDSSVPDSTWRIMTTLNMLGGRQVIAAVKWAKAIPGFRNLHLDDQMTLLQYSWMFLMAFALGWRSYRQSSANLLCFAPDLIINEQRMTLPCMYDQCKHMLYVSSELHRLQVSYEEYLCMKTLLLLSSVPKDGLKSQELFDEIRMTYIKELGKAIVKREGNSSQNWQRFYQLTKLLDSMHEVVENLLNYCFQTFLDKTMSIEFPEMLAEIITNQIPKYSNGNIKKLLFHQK
Method in brief: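 MMTV-bla HeLa, beta-lactamase reporter; medium with 1% charcoal/dextran-stripped FBS; cpds up to 92 uM, 18 h, 37 C; CCF4 readout 460/530 nm; Hill fit → EC50, efficacy vs 0.1 uM dexamethasone = 100%.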

[13] = qHTS assay for small molecule agonists of retinoid X receptor alpha signaling (AID 588544); details: HEK293T RXRa-UAS-bla, beta-lactamase reporter, 18 h; 530 nm emission
[14] = molecular target: Thyroid hormone receptor beta (Homo sapiens) (UniProt P10828); assay: qHTS assay for small molecule agonists of thyroid hormone receptor beta signaling (AID 588545; calls by dose curve;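 also: 0% = DMSO only and 100% = 10 nM T3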); details: TR-UAS-bla GripTite HEK 293, beta-lactamase ratio, agonist mode, 18 h; series mostly up to 76.7 µM
Sequence of Thyroid hormone receptor beta (Homo sapiens) (P10828 whole entry, looked up): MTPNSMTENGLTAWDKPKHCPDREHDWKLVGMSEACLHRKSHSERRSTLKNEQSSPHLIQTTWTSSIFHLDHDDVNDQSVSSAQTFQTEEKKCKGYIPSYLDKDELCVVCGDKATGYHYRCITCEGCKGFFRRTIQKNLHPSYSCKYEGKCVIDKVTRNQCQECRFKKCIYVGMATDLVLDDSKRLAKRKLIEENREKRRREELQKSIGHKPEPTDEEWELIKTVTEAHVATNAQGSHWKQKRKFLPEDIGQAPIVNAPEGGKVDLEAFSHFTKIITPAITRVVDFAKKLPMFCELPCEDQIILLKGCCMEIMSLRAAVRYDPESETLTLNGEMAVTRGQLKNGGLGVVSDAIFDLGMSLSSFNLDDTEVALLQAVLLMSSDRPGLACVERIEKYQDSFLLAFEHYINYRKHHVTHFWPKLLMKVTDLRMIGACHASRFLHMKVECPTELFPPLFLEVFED
Method in brief: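 TR-UAS-bla-GripTite HEK 293 cells in medium with 2% charcoal/dextran FBS, 0.1 mM NEAA and 1 mM sodium pyruvate were treated with titrated compounds for 18 hrs at 37 C. Beta-lactamase reporter was read with CCF4 dye (ex 405, em 460/530 nm); EC50 from Hill fits.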

[15] = molecular target: Thyroid hormone receptor beta (Homo sapiens) (UniProt P10828); assay: qHTS assay for small molecule antagonists of thyroid hormone receptor beta signaling (AID 588547; active = well fitted inhibition curve with a large enough effect in the signal ratio, with a control signal flat, not every such curve was filed as active; the % refers to the signal ratio;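 also: cells stimulated with 0.4 nM T3 agonist during compound exposure; % is scaled to controls: 0 for no effect and ±100 for the full control effect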); details: TR-UAS-bla HEK293, beta-lactamase ratio, antagonist mode, 18 h
Method in brief: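 TR-UAS-bla GripTite HEK293 cells in 2% charcoal/dextran FBS medium were preincubated 4 h at 37 C, given compound (0.59 nM to 92 uM) plus 0.4 nM T3 (final) for 18 h, then CCF4 for 2 h at RT; Hill fit gave IC50.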

[16] = molecular target: Voltage-gated inwardly rectifying potassium channel KCNH2 (Homo sapiens) (UniProt Q12809); assay: qHTS Assay for Small Molecule Inhibitors of the Human hERG Channel Activity (AID 588834); details: U2OS BacMam hERG, FluxOR thallium flux fluorescence; series mostly up to 92.2 µM;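 also: top concentration of the series differs between compounds; % is scaled to controls: 0 for no effect and ±100 for the full control effect; lower thallium flux fluorescence means stronger hERG block; nearly all actives have a fitted effect of over 50% in size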
Sequence of Voltage-gated inwardly rectifying potassium channel KCNH2 (Homo sapiens) (Q12809 whole entry, looked up): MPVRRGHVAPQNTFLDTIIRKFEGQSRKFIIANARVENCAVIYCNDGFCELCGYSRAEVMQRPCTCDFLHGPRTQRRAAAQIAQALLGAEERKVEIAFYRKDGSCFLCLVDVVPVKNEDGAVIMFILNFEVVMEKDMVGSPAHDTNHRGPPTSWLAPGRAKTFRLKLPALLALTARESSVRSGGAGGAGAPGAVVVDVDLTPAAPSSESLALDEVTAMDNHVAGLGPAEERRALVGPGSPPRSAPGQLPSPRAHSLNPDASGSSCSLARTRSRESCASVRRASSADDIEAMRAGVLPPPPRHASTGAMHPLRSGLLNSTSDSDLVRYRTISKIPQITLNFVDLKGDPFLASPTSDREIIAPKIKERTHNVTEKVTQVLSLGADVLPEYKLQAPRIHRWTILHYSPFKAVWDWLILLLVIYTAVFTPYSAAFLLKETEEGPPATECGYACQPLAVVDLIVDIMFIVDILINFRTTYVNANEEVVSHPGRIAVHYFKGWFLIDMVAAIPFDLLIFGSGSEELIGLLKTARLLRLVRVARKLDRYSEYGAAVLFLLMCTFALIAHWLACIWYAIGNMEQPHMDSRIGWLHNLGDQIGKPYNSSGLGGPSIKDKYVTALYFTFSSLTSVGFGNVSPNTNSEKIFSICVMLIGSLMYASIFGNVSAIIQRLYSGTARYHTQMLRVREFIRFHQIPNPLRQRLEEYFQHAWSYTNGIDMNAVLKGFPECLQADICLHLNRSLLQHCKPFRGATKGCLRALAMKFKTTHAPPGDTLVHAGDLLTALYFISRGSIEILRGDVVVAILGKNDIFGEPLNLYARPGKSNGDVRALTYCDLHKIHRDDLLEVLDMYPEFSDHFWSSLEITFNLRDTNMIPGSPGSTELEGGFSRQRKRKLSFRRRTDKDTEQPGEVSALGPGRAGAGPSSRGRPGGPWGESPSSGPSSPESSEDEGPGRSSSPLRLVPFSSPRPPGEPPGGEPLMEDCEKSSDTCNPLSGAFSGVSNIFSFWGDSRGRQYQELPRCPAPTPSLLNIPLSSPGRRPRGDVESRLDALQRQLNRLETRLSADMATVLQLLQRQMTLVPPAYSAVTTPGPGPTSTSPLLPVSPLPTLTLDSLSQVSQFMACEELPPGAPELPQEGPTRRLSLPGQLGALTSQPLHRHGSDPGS
Method in brief: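 U2OS cells BacMam-transduced with hERG, 2000 cells/well, compound ~10 min at 37 °C before stimulation buffer. FluxOR thallium flux fluorescence read kinetically on FDSS; decrease indicates block; AC50 from Hill fits.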

[17] = qHTS assay for small molecule disruptors of the mitochondrial membrane potential - 1 hr assay (AID 651754; calls by dose curve; also: nearly all actives have a fitted effect of over 35% in size; also: potency is read from the fitted curve at half-maximal effect); details: series mostly up to 92.2 µM
Method in brief: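 HepG2, 2,000 cells/well, overnight attachment; cpd or DMSO 1 hr, 37C/5% CO2; Mito-MPS dye 30 min, 37C; fluorescence monomer (490/535) and aggregate (540/590).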

[18] = qHTS assay for small molecule disruptors of the mitochondrial membrane potential - 5 hr assay (AID 651755; calls by dose curve; also: nearly all actives have a fitted effect of over 40% in size; also: potency is read from the fitted curve at half-maximal effect); details: JC-1-type ratio dye; series mostly up to 92.2 µM
Method in brief: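 HepG2 cells, attached overnight at 37C, were exposed to compound or DMSO for 5 hr at 37C, 5% CO2. Mito-MPS dye was then added for 30 min, and fluorescence read at 490/535 nm (monomers) and 540/590 nm (aggregates).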

[19] = qHTS assay for small molecule antagonists of the retinoid-related orphan receptor gamma (ROR-gamma) signaling pathway - cell viability counter screen (AID 720652; active = well fitted curve in the direction sought with a large enough effect in the repeat runs; an effect the other way counts as inactive or inconclusive;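 also: compound exposure lasted 16 hr before ATP read; % is scaled to controls: 0 for no effect and ±100 for the full control effect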); details: RORgamma reporter cell line viability counter screen; series mostly up to 92.2 µM
Method in brief: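 Luminescence from CellTiter-Glo after 30 min at room temperature reported cellular ATP as the cytotoxicity measure. Cells were the CHO reporter line with doxycycline-induced ROR-gamma expression, exposed to compound for 16 hr at 37 C.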

[20] = molecular target: Nuclear receptor subfamily 1 group I member 2 (Rattus norvegicus) (UniProt Q9R1A7); assay: qHTS assay for small molecule activators of the rat pregnane X receptor (rPXR) signaling pathway (AID 651751; call rule not given here; also: 0% is about no effect); details: rPXR reporter cells, luciferase (One-Glo), 24 h
Sequence of Nuclear receptor subfamily 1 group I member 2 (Rattus norvegicus) (Q9R1A7 whole entry, looked up): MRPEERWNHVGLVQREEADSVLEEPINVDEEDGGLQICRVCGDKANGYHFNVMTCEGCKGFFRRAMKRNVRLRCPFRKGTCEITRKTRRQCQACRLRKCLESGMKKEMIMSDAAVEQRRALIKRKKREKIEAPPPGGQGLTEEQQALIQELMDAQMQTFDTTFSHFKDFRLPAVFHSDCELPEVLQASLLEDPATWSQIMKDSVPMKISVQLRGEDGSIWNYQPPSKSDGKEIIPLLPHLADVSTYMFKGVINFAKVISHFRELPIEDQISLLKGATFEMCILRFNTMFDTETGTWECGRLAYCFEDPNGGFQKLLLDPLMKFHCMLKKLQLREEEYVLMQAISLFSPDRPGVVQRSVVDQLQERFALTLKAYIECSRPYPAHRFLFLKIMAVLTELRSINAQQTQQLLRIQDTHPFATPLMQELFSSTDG

C=CC1CO1 (stereo unspecified)
inactive: Potency [1] > 92 µM | Potency [2] > 92 µM | Potency [3] | Potency [4] | Potency [5] | Potency [6] | Potency [7] | Potency [8] | Potency [9] | Potency [10] | Potency [11] | activation [12] -10.4% | Potency [14] | activity change % (negative = inhibition) [15] 4.27% | Potency [16] | Potency [17] | Potency [18] | Potency [19] | max response [20] 4.12%
-16.9%: max response [13]

Cc1ccc(C(=O)O)cc1[N+](=O)[O-]
0.231%: max response [13]
inactive: Potency [1] > 92 µM | Potency [2] > 92 µM | Potency [3] | Potency [4] | Potency [5] | Potency [6] | Potency [7] | Potency [8] | Potency [9] | Potency [10] | Potency [11] | activity change % (negative = inhibition) [15] 2.7% | Potency [16] | Potency [17] | Potency [18] | Potency [19] | max response [20] 1.55%

c1ccc2c(c1)ccc1ccccc12
-6.28%: max response [13]
inactive: Potency [1] > 92 µM | Potency [2] > 92 µM | Potency [3] | Potency [4] | Potency [5] | Potency [7] | Potency [8] | Potency [9] | Potency [10] | Potency [11] | activation [12] 3.65% and 10.6% | Potency [14] | activity change % (negative = inhibition) [15] 0.286% | Potency [16] | Potency [17] | Potency [18] | Potency [19] | max response [20] -1.82% and 1.55%

c1ccc(CSCc2ccccc2)cc1
-16.6%: max response [13]
inactive: Potency [1] > 92 µM | Potency [2] > 92 µM | Potency [3] | Potency [4] | Potency [5] | Potency [6] | Potency [7] | Potency [8] | Potency [9] | Potency [10] | Potency [11] | activation [12] -4.65% | Potency [14] | activity change % (negative = inhibition) [15] -5.66% | Potency [17] | Potency [18] | Potency [19] | max response [20] -1.32%

CC(=O)OC(C(=O)c1ccccc1)c1ccccc1 (stereo unspecified)
-6.96%: max response [13]
inactive: Potency [1] > 92 µM | Potency [2] > 92 µM | Potency [3] | Potency [4] | Potency [5] | Potency [6] | Potency [7] | Potency [8] | Potency [9] | Potency [10] | Potency [11] | activation [12] 8.92% | Potency [14] | activity change % (negative = inhibition) [15] 4.95% | Potency [16] | Potency [18] | Potency [19] | max response [20] 1.59%

CCCCCCCCC1CO1 (stereo unspecified)
inactive: Potency [1] > 92 µM | Potency [2] > 92 µM | Potency [3] | Potency [5] | Potency [6] | Potency [7] | Potency [8] | Potency [9] | Potency [10] | Potency [11] | activation [12] -2.27% | Potency [14] | activity change % (negative = inhibition) [15] 2.22% | Potency [16] | Potency [17] | Potency [18] | Potency [19] | max response [20] -2.96%
-17.5%: max response [13]

CCCCC(CC)COCCCN (stereo unspecified)
1.27%: max response [13]
inactive: Potency [1] > 92 µM | Potency [2] > 92 µM | Potency [3] | Potency [4] | Potency [5] | Potency [6] | Potency [7] | Potency [8] | Potency [9] | Potency [10] | Potency [11] | activation [12] -4.42% | Potency [14] | activity change % (negative = inhibition) [15] 3.53% | Potency [16] | Potency [19] | max response [20] 1.77%

CN(C)c1ccc(Cc2ccc(N(C)C)cc2)cc1
inactive: Potency [1] > 92 µM | Potency [2] > 92 µM | Potency [3] | Potency [4] | Potency [5] | Potency [6] | Potency [7] | Potency [8] | Potency [9] | Potency [10] | Potency [11] | activation [12] 7.64% and -3.57% | Potency [14] | activity change % (negative = inhibition) [15] 1.5% | Potency [19] | max response [20] 1.5% and 4.81%

Oc1ccc2c(c1)OCO2
-4.36%: max response [13]
inactive: Potency [1] > 92 µM | Potency [2] > 92 µM | Potency [3] | Potency [4] | Potency [5] | Potency [6] | Potency [7] | Potency [8] | Potency [9] | Potency [10] | Potency [11] | activation [12] -0.95% | Potency [14] | activity change % (negative = inhibition) [15] 5.85% | Potency [16] | Potency [17] | Potency [18] | Potency [19] | max response [20] -0.719%

NC(=O)c1ccc([N+](=O)[O-])cc1
-9.87%: max response [13]
inactive: Potency [1] > 92 µM | Potency [2] > 92 µM | Potency [3] | Potency [5] | Potency [6] | Potency [7] | Potency [8] | Potency [9] | Potency [10] | Potency [11] | activation [12] 1.08% | Potency [14] | activity change % (negative = inhibition) [15] -17.4% | Potency [16] | Potency [17] | Potency [18] | Potency [19] | max response [20] -2.18%

Nc1ccc(N=Nc2ccccc2)c(N)c1
inactive: Potency [1] > 92 µM | Potency [2] > 92 µM | Potency [3] | Potency [4] | Potency [5] | Potency [6] | Potency [7] | Potency [8] | Potency [9] | Potency [10] | Potency [11] | activation [12] -4.54% | Potency [14] | activity change % (negative = inhibition) [15] 1.36% | Potency [19]
0.404%: max response [13]
active: Potency [17] 9.44 µM | Potency [18] 10.6 µM

Brc1ccc(-c2ccccc2)cc1
4.33%: max response [13]
inactive: Potency [1] > 92 µM | Potency [2] > 92 µM | Potency [3] | Potency [4] | Potency [5] | Potency [6] | Potency [7] | Potency [8] | Potency [9] | Potency [10] | Potency [11] | activation [12] -2.59% | Potency [14] | Potency [19] | max response [20] 1.6%
